# Measured values taken from PubChem BioAssay (EPA / NIEHS).
# Activity calls are given as the source filed them. How the source made its calls: active means hit-call score of the fitted dose curve at least 0.9, where 1 is the maximum; inactive means score below 0.9.
# Legend:
# [1] = read-out: Cytochrome P450 (CYP1A1), CYP1A1 (gene 1543); experiment: LTEA_HepaRG_CYP1A1: Life Technologies and Expression Analysis (LTEA) Assay for Cytochrome P450 (CYP1A1) using HepaRG (AID 2283454); conditions: mRNA level, 48 h; actives raise or lower the signal
# Method in brief: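 CYP1A1 transcript levels measured by Fluidigm qRT-PCR against three housekeeping genes, 48 h after chemical dosing of human HepaRG cells (highest concentration 100 uM, half-log steps, 0.5% DMSO vehicle). Gain or loss of signal fitted relative to DMSO.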
# [2] = read-out: CFLAR gene, CFLAR (gene 8837); experiment: LTEA_HepaRG_CFLAR: Life Technologies and Expression Analysis (LTEA) Assay for CFLAR gene using HepaRG (AID 2283455); conditions: mRNA level, 48 h; actives raise or lower the signal
# Method in brief: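 Gain- or loss-of-signal changes in CFLAR transcript were fitted bidirectionally relative to 0.5% DMSO. Cells (HepaRG, duplicate wells) were dosed for 48 h across eight half-log concentrations topping at 100 uM; quantitation by TaqMan qRT-PCR.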
# [3] = read-out: growth arrest and DNA damage 45 (GADD45A), GADD45A (gene 1647); experiment: LTEA_HepaRG_GADD45A: Life Technologies and Expression Analysis (LTEA) Assay for growth arrest and DNA damage 45 (GADD45A) using HepaRG (AID 2283458); conditions: mRNA level, 48 h; actives raise or lower the signal
# Method in brief: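 HepaRG, 48 h exposure, 8 conc. (top 100 uM, half-log steps), 0.5% DMSO vehicle, duplicates. Read-out: qRT-PCR mRNA level, housekeeping-normalized (ACTB/GAPDH/POLR2A). Curves fit bidirectionally vs DMSO baseline.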
# [4] = read-out: Forkhead box O3 (FOXO3), FOXO3 (gene 2309); experiment: LTEA_HepaRG_FOXO3: Life Technologies and Expression Analysis (LTEA) Assay for Forkhead box O3 (FOXO3) using HepaRG (AID 2283459); conditions: mRNA level, 48 h; actives raise or lower the signal
# Method in brief: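 Gene-expression endpoint: FOXO3 transcript level by qRT-PCR in HepaRG cultures treated 48 h with chemicals up to 100 uM (half-log, 0.5% DMSO vehicle).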
# [5] = read-out: ABC Transporter (ABCB1), ABCB1 (gene 5243); experiment: LTEA_HepaRG_ABCB1: Life Technologies and Expression Analysis (LTEA) Assay for ABC Transporter (ABCB1) using HepaRG (AID 2283460); conditions: mRNA level, 48 h; actives raise or lower the signal
# Method in brief: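 Human liver HepaRG line treated 48 h with up to 100 uM compound (eight half-log points, 0.5% DMSO); ABCB1 mRNA change fitted bidirectionally against DMSO controls.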
# [6] = read-out: growth arrest and DNA damage 45 (GADD45B), GADD45B (gene 4616); experiment: LTEA_HepaRG_GADD45B: Life Technologies and Expression Analysis (LTEA) Assay for growth arrest and DNA damage 45 (GADD45B) using HepaRG (AID 2283461); conditions: mRNA level, 48 h; actives raise or lower the signal
# Method in brief: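 Transcript level quantified by Fluidigm TaqMan qRT-PCR with three housekeeping genes for normalization, analyzed for up- or down-regulation against 0.5% DMSO. HepaRG cultures dosed 48 h at eight half-log concentrations up to 100 uM, duplicates.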
# [7] = read-out: ABC Transporter (ABCC3), ABCC3 (gene 8714); experiment: LTEA_HepaRG_ABCC3: Life Technologies and Expression Analysis (LTEA) Assay for ABC Transporter (ABCC3) using HepaRG (AID 2283462); conditions: mRNA level, 48 h; actives raise or lower the signal
# Method in brief: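 Transcript level by TaqMan qRT-PCR, normalised to three housekeeping genes, fitted in both directions relative to vehicle. Chemicals tested in duplicate at eight half-log concentrations up to 100 uM for 48 h on HepaRG cells (0.5% DMSO).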
# [8] = read-out: ABC Transporter (ABCB11), ABCB11 (gene 8647); experiment: LTEA_HepaRG_ABCB11: Life Technologies and Expression Analysis (LTEA) Assay for ABC Transporter (ABCB11) using HepaRG (AID 2283463); conditions: mRNA level, 48 h; actives raise or lower the signal
# Method in brief: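 Using HepaRG cultures held in 0.5% DMSO, chemicals were tested at half-log dilutions from 100 uM for 48 h. Induction or suppression of ABCB11 mRNA, normalized to ACTB, GAPDH and POLR2A, was fitted bidirectionally against vehicle.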
# [9] = read-out: Forkhead box O1 (FOXO1), FOXO1 (gene 2308); experiment: LTEA_HepaRG_FOXO1: Life Technologies and Expression Analysis (LTEA) Assay for Forkhead box O1 (FOXO1) using HepaRG (AID 2283456); conditions: mRNA level, 48 h; actives raise or lower the signal
# Method in brief: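 Using one lot of HepaRG hepatic cells kept in 0.5% DMSO, the team applied test chemicals in duplicate, half-log dilutions from 100 uM, for 48 h. Expression, normalised to ACTB/GAPDH/POLR2A, was compared with vehicle in either direction.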
# [10] = CEETOX_H295R_TESTO: CeeTox H295R High-throughput Steroidogenesis Assay for Testosterone (TESTO) (AID 2283457); conditions: actives raise or lower the signal;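 on AC50: cells exposed to chemicals for 48 h before medium collection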
# Method in brief: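 Testosterone secreted into the medium over 48 h by H295R cells (maximum passage 10) was quantified by LC-MS/MS after MTBE extraction. Fitted in both directions against DMSO, with concentrations diluted until MTT viability was ≥70%.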
structure (smiles),measurement,setting,value
CCCN(C1CCN(C(=O)C2CCNCC2)CC1)[C@@H]1CCc2ccc(OC)cc2C1,outcome,[1],inactive
same,AC50,[2],50 µM (active)
same,outcome,[3],inactive
same,AC50,[4],27.6 µM (active)
same,AC50,[5],15.2 µM (active)
same,outcome,[6],inactive
same,AC50,[7],42.9 µM (active)
same,AC50,[8],70 µM (active)
O=C1OC(=O)C2C3C=CC(C3)C12 (stereo not given),AC50,[1],84.5 µM (active)
same,outcome,[2],inactive
same,outcome,[3],inactive
same,outcome,[4],inactive
same,outcome,[5],inactive
same,outcome,[6],inactive
same,outcome,[7],inactive
same,outcome,[8],inactive
CCNc1ccccc1,AC50,[1],9.94 µM (active)
same,outcome,[2],inactive
same,outcome,[9],inactive
same,outcome,[3],inactive
same,outcome,[4],inactive
same,outcome,[5],inactive
same,outcome,[6],inactive
same,outcome,[7],inactive
same,outcome,[8],inactive
CCc1cc(SCc2sc(-c3ccc(C(F)(F)F)cc3)nc2CN2CCN(c3ccc(OC)cc3)CC2)ccc1OCC(=O)O,AC50,[1],7.69 µM (active)
same,AC50,[2],92.2 µM (active)
same,AC50,[3],8.67 µM (active)
same,AC50,[4],93.5 µM (active)
same,AC50,[5],25 µM (active)
same,AC50,[6],92.7 µM (active)
same,AC50,[7],90.3 µM (active)
same,AC50,[8],8.6 µM (active)
COC(=O)CC(=O)OC,AC50,[1],50 µM (active)
same,outcome,[2],inactive
same,outcome,[3],inactive
same,outcome,[4],inactive
same,outcome,[5],inactive
same,outcome,[6],inactive
same,outcome,[7],inactive
same,outcome,[8],inactive
COc1ccc(-n2nc(C(F)F)cc2-c2ccc(S(C)=O)cc2)cc1 (stereo not given),AC50,[1],60.3 µM (active)
same,outcome,[2],inactive
same,outcome,[3],inactive
same,outcome,[4],inactive
same,outcome,[5],inactive
same,outcome,[6],inactive
same,outcome,[7],inactive
same,AC50,[8],17.3 µM (active)
Oc1ccc2c(c1)-c1ccccc1C2,AC50,[1],10.5 µM (active)
same,outcome,[2],inactive
same,AC50,[10],38.5 µM (active)
same,outcome,[3],inactive
same,outcome,[4],inactive
same,outcome,[5],inactive
same,outcome,[6],inactive
same,outcome,[7],inactive
same,AC50,[8],25.1 µM (active)
CC(=O)c1ccc2c(c1)[C@H](NC(=O)c1ccc(F)cc1)[C@@H](O)C(C)(C)O2,outcome,[1],inactive
same,outcome,[2],inactive
same,outcome,[9],inactive
same,outcome,[3],inactive
same,outcome,[4],inactive
same,outcome,[5],inactive
same,outcome,[6],inactive
same,outcome,[7],inactive
same,outcome,[8],inactive
On1ccccc1=S,outcome,[1],inactive
same,outcome,[2],inactive
same,outcome,[9],inactive
same,outcome,[3],inactive
same,outcome,[4],inactive
same,outcome,[5],inactive
same,outcome,[6],inactive
same,outcome,[7],inactive
same,outcome,[8],inactive
CN(C)c1ccc(Cc2ccc(N(C)C)cc2)cc1,AC50,[1],13.2 µM (active)
same,outcome,[2],inactive
same,outcome,[3],inactive
same,outcome,[4],inactive
same,outcome,[5],inactive
same,outcome,[6],inactive
same,outcome,[7],inactive
same,outcome,[8],inactive
CCOCCO,outcome,[1],inactive
same,outcome,[2],inactive
same,outcome,[9],inactive
same,outcome,[3],inactive
same,outcome,[4],inactive
same,outcome,[5],inactive
same,outcome,[6],inactive
same,outcome,[7],inactive
same,outcome,[8],inactive
O=c1n(CC2CO2)c(=O)n(CC2CO2)c(=O)n1CC1CO1 (stereo not given),outcome,[1],inactive
same,outcome,[2],inactive
same,outcome,[9],inactive
same,outcome,[3],inactive
same,outcome,[4],inactive
same,outcome,[5],inactive
same,AC50,[6],79.1 µM (active)
same,outcome,[7],inactive
same,AC50,[8],88 µM (active)
CC(C)(O)c1coc(S(=O)(=O)NC(=O)Nc2c3c(cc4c2CCC4)CCC3)c1,AC50,[1],50 µM (active)
same,outcome,[2],inactive
same,outcome,[3],inactive
same,outcome,[4],inactive
same,outcome,[5],inactive
same,outcome,[6],inactive
same,outcome,[7],inactive
same,AC50,[8],50 µM (active)
Cc1ccc(N)cc1O,AC50,[1],26.4 µM (active)
same,outcome,[2],inactive
same,outcome,[10],inactive
same,outcome,[3],inactive
same,outcome,[4],inactive
same,outcome,[5],inactive
same,outcome,[6],inactive
same,outcome,[7],inactive
same,AC50,[8],50 µM (active)
CCOCCOCCOCCO,outcome,[1],inactive
same,outcome,[2],inactive
same,outcome,[3],inactive
same,outcome,[4],inactive
same,outcome,[5],inactive
same,outcome,[6],inactive
same,outcome,[7],inactive
same,outcome,[8],inactive
Cc1ccc(S(=O)(=O)O)cc1C,AC50,[1],74.3 µM (active)
same,outcome,[2],inactive
same,outcome,[9],inactive
same,outcome,[3],inactive
same,outcome,[4],inactive
same,outcome,[5],inactive
same,outcome,[6],inactive
same,outcome,[7],inactive
same,outcome,[8],inactive
CC(C)c1cccc(C(C)C)c1N1C(=O)c2ccc(O)cc2C1=O,AC50,[1],63.1 µM (active)
same,outcome,[2],inactive
same,outcome,[3],inactive
same,AC50,[4],80.4 µM (active)
same,AC50,[5],23.9 µM (active)
same,outcome,[6],inactive
same,AC50,[7],84.3 µM (active)
same,AC50,[8],89.9 µM (active)
O=C(OC[C@H]1O[C@@H](OC(=O)c2cc(O)c(O)c(OC(=O)c3cc(O)c(O)c(O)c3)c2)[C@H](OC(=O)c2cc(O)c(O)c(OC(=O)c3cc(O)c(O)c(O)c3)c2)[C@@H](OC(=O)c2cc(O)c(O)c(OC(=O)c3cc(O)c(O)c(O)c3)c2)[C@@H]1OC(=O)c1cc(O)c(O)c(OC(=O)c2cc(O)c(O)c(O)c2)c1)c1cc(O)c(O)c(OC(=O)c2cc(O)c(O)c(O)c2)c1,AC50,[1],9.36 µM (active)
same,outcome,[2],inactive
same,AC50,[3],3.26 µM (active)
same,outcome,[4],inactive
same,outcome,[5],inactive
same,outcome,[6],inactive
same,AC50,[7],9.66 µM (active)
same,AC50,[8],7.96 µM (active)
CN(C)c1ccc(N=NS(=O)(=O)O)cc1,AC50,[1],17.9 µM (active)
same,outcome,[2],inactive
same,outcome,[3],inactive
same,AC50,[4],16.4 µM (active)
same,outcome,[5],inactive
same,AC50,[6],31 µM (active)
same,outcome,[7],inactive
same,AC50,[8],21 µM (active)
CCCCC(CC)COC(=O)c1ccc(C(=O)OCC(CC)CCCC)cc1 (stereo not given),outcome,[1],inactive
same,outcome,[2],inactive
same,outcome,[3],inactive
same,outcome,[4],inactive
same,outcome,[5],inactive
same,outcome,[6],inactive
same,outcome,[7],inactive
same,outcome,[8],inactive
Cc1ccc(O)cc1,outcome,[2],inactive
same,outcome,[9],inactive
same,outcome,[10],inactive
same,outcome,[3],inactive
same,outcome,[4],inactive
same,outcome,[5],inactive
same,outcome,[6],inactive
same,outcome,[7],inactive
same,outcome,[8],inactive
CCCCCCc1ccc(O)cc1O,AC50,[1],77.7 µM (active)
same,outcome,[2],inactive
same,outcome,[3],inactive
same,outcome,[4],inactive
same,outcome,[5],inactive
same,outcome,[6],inactive
same,outcome,[7],inactive
same,outcome,[8],inactive
